Test results as given in PubChem BioAssay (NCATS).
Records with an inconclusive call do not appear. Calls of active or inactive are those of the source. Unless noted, calls come from the whole dose curve; as a rule, active = well fitted curve in either direction with a large enough effect (not every such curve was filed as active); inconclusive = small, poorly fitted or top-dose-only effect, or another doubt; inactive = flat fitted curve, though single readings scatter.

Columns and labels:
[1] = molecular target: Lysosomal acid glucosylceramidase (Homo sapiens) (UniProt P04062); assay: Glucocerebrosidase-p2 (AID 348; in the data active = potency below about 10 µM; note: potency is the fitted concentration of half-maximal effect); conditions: purified GBA, blue fluorogenic substrate, 40 min
Method in brief: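 Normal human glucocerebrosidase (0.2 nM) with blue fluorogenic substrate (80 uM final) in citrate/phosphate pH 5.9 with 10mM sodium taurocholate, 0.01% tween-20; 40 min RT, NaOH/glycine stop; fluorescence Ex 365/Em 440; AC50 from a titration from 0.6 nM upwards.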

[2] = AP1 Signaling Pathway (AID 357); conditions: ME-180 AP-1-bla reporter, EGF-induced, beta-lactamase ratio, 5 h; at 7.69 µM (top of the series) unless noted;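 note: ME-180 reporter cells stimulated with EGF at its EC50 level; % is set by controls: 0 for no effect and ±100 for the full control effect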
Method in brief: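 Titration-series screen for positive or negative modulators of EC50 EGF-induced signaling in ME-180 cells carrying an AP-1-driven beta-lactamase reporter. After 5 hours at 37 degrees Celsius, CCF4 460nm/530nm emission ratio gave %Activity; AC50 values derived.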

[3] = Stat Signaling Pathway (AID 446); conditions: ME-180 SIE beta-lactamase reporter, IL-6 stimulated, 5 h; at 7.69 µM (top of the series) unless noted;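 note: ME-180 cervical cancer cells given 40 pM IL-6 alongside compound; SIE-controlled beta-lactamase reporter measured as 460/530 nm FRET emission ratio; % is set by controls: 0 for no effect and ±100 for the full control effect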
Method in brief: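 Compound effects on IL-6-induced STAT reporter activity were measured in ME-180 cells. After overnight culture, cells were co-treated with 40 pM IL-6 for 5 hrs before beta-lactamase substrate loading at room temperature.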

[4] = molecular target: Glucocorticoid receptor (Homo sapiens) (UniProt P04150); assay: GR-EFC Redistribution (AID 451; calls by dose curve; note: potency is the fitted concentration of half-maximal effect); conditions: CHO-K1 GR-EFC translocation, beta-gal luminescence, 2 h
Method in brief: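 CHO-K1 cells stably expressing nuclear-localized β-gal enzyme acceptor and GR fused C-terminally to the enzyme donor fragment; ligand-driven nuclear translocation restores β-gal by complementation. Compounds titrated up to 46 uM final, 2 h at 37 °C; luminescence read.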

[5] = molecular target: Mitogen-activated protein kinase 10 (Mus musculus) (UniProt Q61831); assay: JNK3 AlphaScreen Assay (AID 530); conditions: JNK3 lysate, c-Jun phosphorylation; series mostly up to 57.1 µM;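 note: kinase came from lysate of stimulated human HepG2 cells; signal reports phosphorylation of biotinylated GST-cJun 1-79 at Ser73 with 10 µM ATP; % is set by controls: 0 for no effect and ±100 for the full control effect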
Method in brief: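 Phosphorylation of biotinylated GST-cJun(1-79) at Ser73 is measured by AlphaScreen proximity luminescence. Enzyme is JNK3 in HepG2 lysates activated with interleukin-1beta and tumor necrosis factor alpha; ATP is 10 uM final.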

[6] = molecular target: 3',5'-cyclic-AMP phosphodiesterase 4B (Homo sapiens) (UniProt Q07343); assay: qHTS Assay for Inhibitors of PDE-IV (AID 607; active = well fitted activation curve with a large enough effect in the main read-out, with a control signal flat, not every such curve was filed as active; note: % of control where 0% means no effect); conditions: HEK293 ACTOne CNG channel cells, membrane potential fluorescence; series mostly up to 22.9 µM
Method in brief: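 ACTOne HEK293 cells carry a modified cAMP-gated CNG channel and express endogenous PDE4; plated 1000 cells/well, compounds up to 22.9 uM final. Membrane-potential dye fluorescence (ex 535/em 590) was read; parental cells received 10 uM forskolin + 100 uM RO 20-1724.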

[7] = qHTS Assay for Lipid Storage Modulators (AID 1519; calls by dose curve); conditions: Drosophila S3 cells, BODIPY lipid droplet/cell ratio, laser cytometry, cells loaded with oleic acid; for activity change, negative = inhibition: at 57.5 µM (top of the series)
Method in brief: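 Cells seeded at 5,000 per well were treated with compounds over a concentration series and loaded with oleic acid (400 uM, as added). Lipid droplet fluorescence (488 nm excitation, 500-530 nm channel) was read by laser-scanning cytometry and normalized to 20 uM Triacsin C.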

[8] = Primary qHTS for small molecule stabilizers of the endoplasmic reticulum resident proteome: Secreted ER Calcium Modulated Protein (SERCaMP) assay (AID 1508630; active = well fitted curve in the direction sought with a large enough effect; an effect the other way counts as inactive or inconclusive; note: % is set by controls: 0 for no effect and ±100 for the full control effect); conditions: SH-SY5Y GLuc-SERCaMP (Gaussia luciferase released on ER calcium loss) secretion, thapsigargin, luminescence; series mostly up to 38.4 µM
Method in brief: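 The SH-SY5Y reporter protocol was run at 3 concentrations up to 38.3 uM (primary) or 11 concentrations (follow-up): 16 h compound, 100 nM thapsigargin for 4 h, then extracellular luciferase luminescence.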

[9] = molecular target: Cytochrome P450 3A4 (Homo sapiens) (UniProt P08684); assay: qHTS Assay for Activators of Cytochrome P450 3A4 (AID 885; active = well fitted curve in the direction sought with a large enough effect; an effect the other way counts as inactive or inconclusive; note: nearly all actives have a fitted effect of over 65% in size); conditions: recombinant CYP3A4, Luciferin-PPXE luminescence, 60 min; series mostly up to 57.1 µM
Method in brief: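 CYP3A4 activity: Luciferin-PPXE O-dealkylation, 25uM substrate, 200mM KPO4, RT throughout. Read-out is luciferase luminescence; higher values reflect activation.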

[10] = qHTS Assay for Identification of Small Molecule Agonists for Hypoxia Response Element Signaling Pathway (AID 914; active = well fitted activation curve with a large enough effect in the signal ratio, with a control signal flat, not every such curve was filed as active; the % refers to the signal ratio; note: % of control where 0% means no effect); conditions: ME-180 (cervical carcinoma) HRE-bla reporter, beta-lactamase ratio, CoCl2, 17 h; activation: stronger effect = higher value
Method in brief: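 qHTS titration; ME-180 HRE-bla cells; EC50 CoCl2 co-treatment, 17 h at 37 degrees Celsius; CCF4 dye, ex 405nm, em 460nm and 530nm; %Activity from ratio; AC50.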

[11] = molecular target: Cytochrome P450 2C19 (Homo sapiens) (UniProt P33261); assay: qHTS Assay for Inhibitors and Substrates of Cytochrome P450 2C19 (AID 899; active = well fitted curve in the direction sought with a large enough effect; an effect the other way counts as inactive or inconclusive; note: % is set by controls: 0 for no effect and ±100 for the full control effect; nearly all actives have a fitted effect of over 60% in size); conditions: recombinant CYP2C19, luciferin-H EGE luminescence; series mostly up to 57.1 µM
Method in brief: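 Human CYP2C19 (5nM) with Luciferin-H EGE at 10uM (its KM) in 50mM KPO4 was preincubated with compound for 10 min at 37C. NADPH regeneration started a 60 min 37C reaction. Luciferin was read by luminescence, normalized to 57uM ketoconazole.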

[12] = molecular target: Cytochrome P450 1A2 (Homo sapiens) (UniProt P05177); assay: p450-cyp1a2 (AID 410; calls by dose curve; note: potency is the fitted concentration of half-maximal effect); conditions: recombinant CYP1A2, luciferin-ME demethylation, luminescence; series mostly up to 57 µM
Method in brief: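 O-Demethylation of luciferin 6' methyl ether by human CYP1A2 is monitored as luciferase luminescence. Substrate sits at Km (100uM); enzyme is 20nM. Values are scaled to 57 uM furafylline as maximal inhibition.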

[13] = NFAT Signaling Pathway (AID 444); conditions: Jurkat NFAT-bla M1, carbachol, beta-lactamase ratio, 5 h; at 7.69 µM (top of the series) unless noted
Method in brief: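 Jurkat cells carrying an NFAT-driven β-lactamase reporter and co-transfected muscarinic M1 receptor were treated with compound plus carbachol (1 uM final, an EC50 level) for 5 h at 37 °C. CCF4 loading followed for 1 h at RT; 460/530 nm ratio gave %activity.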

[14] = molecular target: Cytochrome P450 2D6 (Homo sapiens) (UniProt P10635); assay: qHTS Assay for Inhibitors and Substrates of Cytochrome P450 2D6 (AID 891; active = well fitted curve in the direction sought with a large enough effect; an effect the other way counts as inactive or inconclusive; note: potency is the fitted concentration of half-maximal effect; nearly all actives have a fitted effect of over 60% in size); conditions: recombinant CYP2D6, luciferin-ME EGE luminescence; series mostly up to 57.1 µM
Method in brief: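 Luminescent read-out of luciferin formed by 5 nM human CYP2D6 demethylating 30 uM Luciferin-ME EGE (Km level) over 60 min at room temperature after NADPH regeneration addition. Data normalized to full inhibition by 1.43 uM quinidine.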

[15] = measured here: cell count channel max response
[16] = measured here: lipid channel max response

Chain of 3',5'-cyclic-AMP phosphodiesterase 4B (Homo sapiens) (Q07343 whole entry, looked up): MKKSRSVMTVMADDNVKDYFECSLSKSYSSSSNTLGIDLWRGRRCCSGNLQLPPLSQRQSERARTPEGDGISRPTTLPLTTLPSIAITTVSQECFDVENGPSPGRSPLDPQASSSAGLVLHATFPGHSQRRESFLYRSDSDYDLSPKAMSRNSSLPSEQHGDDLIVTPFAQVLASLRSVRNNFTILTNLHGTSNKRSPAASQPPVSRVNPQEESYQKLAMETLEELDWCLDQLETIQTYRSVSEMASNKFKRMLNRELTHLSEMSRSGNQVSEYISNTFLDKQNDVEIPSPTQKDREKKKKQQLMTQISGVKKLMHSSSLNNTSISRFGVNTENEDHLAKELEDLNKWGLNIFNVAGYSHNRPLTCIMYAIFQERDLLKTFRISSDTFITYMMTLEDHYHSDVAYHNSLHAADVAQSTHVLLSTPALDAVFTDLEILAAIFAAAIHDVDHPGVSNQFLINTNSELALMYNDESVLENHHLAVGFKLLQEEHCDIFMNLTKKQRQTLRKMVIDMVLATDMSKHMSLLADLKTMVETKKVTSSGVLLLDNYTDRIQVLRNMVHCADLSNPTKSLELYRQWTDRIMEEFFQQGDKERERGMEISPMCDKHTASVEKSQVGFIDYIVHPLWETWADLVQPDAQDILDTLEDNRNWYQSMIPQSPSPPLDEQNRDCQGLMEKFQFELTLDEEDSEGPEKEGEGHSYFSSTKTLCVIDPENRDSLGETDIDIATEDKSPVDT
Chain of Lysosomal acid glucosylceramidase (Homo sapiens) (P04062 whole entry, looked up): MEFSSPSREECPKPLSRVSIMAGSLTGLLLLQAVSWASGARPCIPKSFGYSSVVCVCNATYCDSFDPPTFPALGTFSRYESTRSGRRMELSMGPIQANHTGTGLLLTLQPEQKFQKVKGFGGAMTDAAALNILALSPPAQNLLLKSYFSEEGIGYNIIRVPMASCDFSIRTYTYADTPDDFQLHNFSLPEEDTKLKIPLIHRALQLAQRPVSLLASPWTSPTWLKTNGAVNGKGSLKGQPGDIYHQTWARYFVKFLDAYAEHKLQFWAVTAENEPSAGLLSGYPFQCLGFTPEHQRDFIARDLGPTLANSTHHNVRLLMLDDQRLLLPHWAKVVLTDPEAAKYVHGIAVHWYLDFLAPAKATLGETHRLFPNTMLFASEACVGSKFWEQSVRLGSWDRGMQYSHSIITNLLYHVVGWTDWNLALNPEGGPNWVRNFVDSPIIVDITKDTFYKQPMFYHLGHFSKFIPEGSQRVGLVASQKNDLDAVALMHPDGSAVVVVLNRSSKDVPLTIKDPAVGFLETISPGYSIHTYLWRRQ
Chain of Glucocorticoid receptor (Homo sapiens) (P04150 whole entry, looked up, the tested form may be a part): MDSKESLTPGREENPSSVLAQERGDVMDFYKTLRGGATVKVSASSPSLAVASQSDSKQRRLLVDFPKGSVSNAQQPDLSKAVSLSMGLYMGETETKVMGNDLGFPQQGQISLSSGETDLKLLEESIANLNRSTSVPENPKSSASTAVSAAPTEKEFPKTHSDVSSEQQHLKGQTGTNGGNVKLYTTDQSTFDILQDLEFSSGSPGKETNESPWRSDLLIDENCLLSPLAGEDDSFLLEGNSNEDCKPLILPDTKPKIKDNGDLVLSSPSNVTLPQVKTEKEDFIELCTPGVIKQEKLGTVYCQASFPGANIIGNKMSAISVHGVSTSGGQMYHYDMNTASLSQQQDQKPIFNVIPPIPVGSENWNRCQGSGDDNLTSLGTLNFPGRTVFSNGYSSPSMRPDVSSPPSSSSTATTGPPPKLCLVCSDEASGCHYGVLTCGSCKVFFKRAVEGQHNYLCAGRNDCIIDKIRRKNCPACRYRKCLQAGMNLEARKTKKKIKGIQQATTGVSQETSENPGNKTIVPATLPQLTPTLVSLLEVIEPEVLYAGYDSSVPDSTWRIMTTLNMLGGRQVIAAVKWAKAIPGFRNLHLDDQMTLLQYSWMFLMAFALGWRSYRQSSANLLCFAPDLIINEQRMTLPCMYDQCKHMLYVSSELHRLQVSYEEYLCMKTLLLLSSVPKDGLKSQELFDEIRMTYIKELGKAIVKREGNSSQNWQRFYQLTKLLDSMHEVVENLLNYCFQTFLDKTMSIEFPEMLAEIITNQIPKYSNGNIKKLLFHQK
Chain of Cytochrome P450 2D6 (Homo sapiens) (P10635 whole entry, looked up): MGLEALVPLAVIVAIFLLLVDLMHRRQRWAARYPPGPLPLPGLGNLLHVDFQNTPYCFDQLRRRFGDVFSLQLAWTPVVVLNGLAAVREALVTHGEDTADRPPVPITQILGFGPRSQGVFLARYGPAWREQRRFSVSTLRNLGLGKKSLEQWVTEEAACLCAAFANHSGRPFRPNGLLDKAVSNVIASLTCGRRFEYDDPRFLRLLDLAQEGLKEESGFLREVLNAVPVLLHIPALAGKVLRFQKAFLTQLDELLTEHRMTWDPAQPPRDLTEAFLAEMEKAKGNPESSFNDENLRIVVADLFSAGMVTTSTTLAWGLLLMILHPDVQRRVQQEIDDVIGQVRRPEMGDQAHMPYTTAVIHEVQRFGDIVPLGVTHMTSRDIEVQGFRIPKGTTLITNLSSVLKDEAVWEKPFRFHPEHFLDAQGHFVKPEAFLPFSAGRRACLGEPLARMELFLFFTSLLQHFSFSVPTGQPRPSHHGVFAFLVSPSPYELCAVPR
Chain of Cytochrome P450 3A4 (Homo sapiens) (P08684 whole entry, looked up): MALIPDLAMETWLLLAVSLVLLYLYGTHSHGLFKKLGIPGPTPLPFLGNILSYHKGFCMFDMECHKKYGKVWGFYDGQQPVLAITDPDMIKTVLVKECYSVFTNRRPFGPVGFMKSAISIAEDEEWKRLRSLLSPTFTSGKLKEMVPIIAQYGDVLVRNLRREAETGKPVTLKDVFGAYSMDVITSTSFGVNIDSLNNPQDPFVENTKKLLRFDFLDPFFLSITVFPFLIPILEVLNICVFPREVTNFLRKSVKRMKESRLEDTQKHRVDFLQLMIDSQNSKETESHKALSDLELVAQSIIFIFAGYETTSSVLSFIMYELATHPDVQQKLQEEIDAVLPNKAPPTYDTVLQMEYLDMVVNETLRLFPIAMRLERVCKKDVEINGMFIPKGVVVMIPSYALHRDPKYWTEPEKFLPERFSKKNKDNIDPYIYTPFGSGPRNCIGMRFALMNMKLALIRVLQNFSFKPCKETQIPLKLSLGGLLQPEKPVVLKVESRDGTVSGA
Chain of Cytochrome P450 2C19 (Homo sapiens) (P33261 whole entry, looked up): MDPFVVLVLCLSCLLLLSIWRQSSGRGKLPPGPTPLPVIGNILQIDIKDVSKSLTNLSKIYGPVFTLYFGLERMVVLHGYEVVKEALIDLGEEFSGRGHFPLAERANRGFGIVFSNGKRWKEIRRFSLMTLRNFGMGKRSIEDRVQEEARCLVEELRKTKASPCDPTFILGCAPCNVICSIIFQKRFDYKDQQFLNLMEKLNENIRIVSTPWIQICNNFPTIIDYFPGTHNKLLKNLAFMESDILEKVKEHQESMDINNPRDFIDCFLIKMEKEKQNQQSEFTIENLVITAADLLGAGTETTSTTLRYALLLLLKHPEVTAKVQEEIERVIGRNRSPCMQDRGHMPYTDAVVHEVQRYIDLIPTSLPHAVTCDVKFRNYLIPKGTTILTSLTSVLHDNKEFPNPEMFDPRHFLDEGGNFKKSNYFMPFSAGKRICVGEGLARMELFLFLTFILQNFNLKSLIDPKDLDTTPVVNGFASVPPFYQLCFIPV
Chain of Cytochrome P450 1A2 (Homo sapiens) (P05177 whole entry, looked up): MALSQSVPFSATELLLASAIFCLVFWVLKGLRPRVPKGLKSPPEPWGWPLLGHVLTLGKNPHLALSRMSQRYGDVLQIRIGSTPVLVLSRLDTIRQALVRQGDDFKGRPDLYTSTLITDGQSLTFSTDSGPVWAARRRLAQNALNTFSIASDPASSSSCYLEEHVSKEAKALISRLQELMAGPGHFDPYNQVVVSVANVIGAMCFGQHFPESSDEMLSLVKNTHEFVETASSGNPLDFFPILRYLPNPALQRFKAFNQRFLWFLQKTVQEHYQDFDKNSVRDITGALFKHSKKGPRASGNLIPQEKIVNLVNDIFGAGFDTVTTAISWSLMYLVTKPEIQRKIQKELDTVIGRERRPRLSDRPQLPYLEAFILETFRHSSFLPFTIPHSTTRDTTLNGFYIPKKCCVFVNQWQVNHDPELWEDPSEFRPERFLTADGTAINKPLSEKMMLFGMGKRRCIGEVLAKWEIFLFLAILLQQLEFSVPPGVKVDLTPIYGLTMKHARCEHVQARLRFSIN

N#Cc1ccc(CN2CCCC3(CCN(C(=O)c4csnn4)CC3)C2)cc1
-10.9%: max response [7, 15]
-8.04%: max response [7, 16]
inactive: Potency [1] > 11.4 µM | activity change, negative = inhibition [2] -6.06% | activity, negative = inhibition [3] 1.34% | Potency [4] > 46 µM | Potency [5] | Potency [6] | activity change, negative = inhibition [7] -0.464% | outcome [8]

COc1ccccc1CN1CC2(CCN(C(=O)c3cc(C(F)(F)F)cc(C(F)(F)F)c3)CC2)C1
10.9%: max response [7, 16]
inactive: Potency [1] > 11.4 µM | activity change, negative = inhibition [2] 1.43% | activity, negative = inhibition [3] 3.93% | Potency [4] > 46 µM | Potency [5] | activity change, negative = inhibition [7] -1.27% | outcome [8]
11.2%: max response [7, 15]

COC(=O)N1CCC2(CCN(Cc3ccc(C#N)cc3)CC2)CC1
14.3%: max response [7, 16]
inactive: Potency [1] > 11.4 µM | activity change, negative = inhibition [2] -12.5% | activity, negative = inhibition [3] 21.3% | Potency [4] > 46 µM | Potency [5] | Potency [6] | activity change, negative = inhibition [7] 6.51% | outcome [8]
5.74%: max response [7, 15]

N#Cc1ccc(CN2CCC3(CC2)CCN(C(=O)c2ccco2)CC3)cc1
inactive: Potency [1] > 11.4 µM | activity change, negative = inhibition [2] -11.2% | activity, negative = inhibition [3] -4.42% | Potency [4] > 46 µM | Potency [5] | Potency [6] | activity change, negative = inhibition [7] 1.05% | outcome [8]
20.4%: max response [7, 15]
24%: max response [7, 16]

CC(=O)N1CCC2(CCCN(Cc3ccc(C#N)cc3)C2)CC1
18.3%: max response [7, 16]
10.3%: max response [7, 15]
inactive: Potency [1] > 11.4 µM | activity change, negative = inhibition [2] 1.53% | activity, negative = inhibition [3] 6.73% | Potency [4] > 46 µM | Potency [5] | Potency [6] | activity change, negative = inhibition [7] 4.86% | outcome [8]

N#Cc1ccc(CN2CCC3(CCNCC3)CC2)cc1
inactive: Potency [1] > 11.4 µM | activity change, negative = inhibition [2] 1.45% | activity, negative = inhibition [3] 2.48% | Potency [4] > 46 µM | Potency [5] | Potency [6] | activity change, negative = inhibition [7] 1.87% | outcome [8]
9.11%: max response [7, 15]
14.9%: max response [7, 16]

CC(C)CN1CC2(CCN(C(=O)c3csnn3)CC2)C1
inactive: Potency [1] > 11.4 µM | activity change, negative = inhibition [2] -4.73% | activity, negative = inhibition [3] 4.77% | Potency [4] > 46 µM | Potency [5] | Potency [6] | activity change, negative = inhibition [7] -0.802% | outcome [8]
-0.0505%: max response [7, 16]
-2.36%: max response [7, 15]

COc1ccc(C(=O)N2CCC3(CCCN(c4ccccc4)C3)CC2)cc1
-15%: max response [7, 16]
1.98%: max response [7, 15]
inactive: Potency [1] > 11.4 µM | activity change, negative = inhibition [2] -1.35% | activity, negative = inhibition [3] -0.767% | Potency [4] > 46 µM | Potency [5] | Potency [6] | activity change, negative = inhibition [7] -17.3% | outcome [8]

Cn1cccc1C(=O)N1CCC2(CCCN(C(=O)Nc3cccc(F)c3)C2)CC1
inactive: Potency [1] > 11.4 µM | activity change, negative = inhibition [2] -15.3% | Potency [4] > 46 µM | Potency [5] | Potency [6] | Potency [9] | activity change, negative = inhibition [7] 5.97% | outcome [8]
6.22%: max response [7, 16]
-2.38%: max response [7, 15]

COCC(=O)N1CCC[C@@]2(CCN(c3ccncc3)C2)C1
3.63%: max response [7, 16]
inactive: Potency [1] > 11.4 µM | activity change, negative = inhibition [2] -10.7% | activity, negative = inhibition [3] 5.19% | Potency [4] > 46 µM | Potency [5] | Potency [6] | activity change, negative = inhibition [7] 1.37% | outcome [8]
-0.218%: max response [7, 15]

O=C(c1cccc(F)c1)N1CCC2(CCCN(c3ccccn3)C2)CC1
21.3%: max response [7, 16]
9.06%: max response [7, 15]
inactive: Potency [1] > 11.4 µM | activity change, negative = inhibition [2] -14% | activity, negative = inhibition [3] -2.13% | Potency [4] > 46 µM | Potency [5] | Potency [6] | activation [10] -10.7% | activity change, negative = inhibition [7] 6.75% | outcome [8]

CC(C)CN1CC2(CCN(S(=O)(=O)c3ccccc3)CC2)C1
-17.9%: max response [7, 15]
-14.3%: max response [7, 16]
inactive: Potency [1] > 11.4 µM | activity change, negative = inhibition [2] 6.33% | activity, negative = inhibition [3] -2.48% | Potency [4] > 46 µM | Potency [5] | Potency [6] | activation [10] 6.29% | activity change, negative = inhibition [7] -0.648% | outcome [8]

O=C(c1cnccn1)N1CCC2(CCCN(Cc3ccccc3)C2)CC1
14.6%: max response [7, 15]
17.1%: max response [7, 16]
inactive: Potency [1] > 11.4 µM | activity change, negative = inhibition [2] -6.44% | activity, negative = inhibition [3] -11.8% | Potency [4] > 46 µM | Potency [5] | Potency [6] | activation [10] 16.9% | activity change, negative = inhibition [7] 1.18% | outcome [8]

COC(=O)N1CCC2(CCCN(c3ccncc3)C2)CC1
21.3%: max response [7, 15]
inactive: Potency [1] > 11.4 µM | activity change, negative = inhibition [2] -3.28% | activity, negative = inhibition [3] 5.05% | Potency [4] > 46 µM | Potency [5] | Potency [6] | Potency [11] | activity change, negative = inhibition [7] 5.16% | outcome [8]
29.2%: max response [7, 16]

CS(=O)(=O)N1CCC2(CC1)CN(c1ccccc1)C2
17.6%: max response [7, 16]
inactive: Potency [1] > 11.4 µM | activity change, negative = inhibition [13] 24.3% | activity, negative = inhibition [3] -8.44% | Potency [4] > 46 µM | Potency [5] | Potency [6] | activity change, negative = inhibition [7] 0.887% | outcome [8]
14%: max response [7, 15]
active: Potency [12] 20 µM | Potency [14] 1.26 µM
